This assay deals with human CYP3A5, CYP3A5 (gene 1577) (UniProt P20815). In words: NVS_ADME_hCYP3A5: NovaScreen (NVS) CYP450-related Enzyme Activity (ADME) Assay for human CYP3A5. The procedure: NVS_ADME_hCYP3A5 is a biochemical, single-readout assay that uses extracted gene-proteins in a cell-free assay. Measurements were taken 0.5 hour after chemical dosing in a 96-well plate.NVS_ADME_hCYP3A5 is one of one assay component(s) measured or calculated from the NVS_ADME_hCYP3A5 assay. It is designed to make measurements of enzyme activity, a form of enzyme reporter, as detected with fluorescence intensity signals by Fluorescence technology.Data from the assay component NVS_ADME_hCYP3A5 was analyzed into 1 assay endpoint. This assay endpoint, NVS_ADME_hCYP3A5, was analyzed in the positive analysis fitting direction relative to Acetonitrile as the negative control and baseline of activity. Using a type of enzyme reporter, loss-of-signal activity can be used to understand changes in the enzymatic activity as they relate to the gene CYP3A5. Furthermore, this assay endpoint can be referred to as a primary readout, because this assay has produced multiple assay endpoints where this one serves a enzymatic activity function. To generalize the intended target to other relatable targets, this assay endpoint is annotated to the cyp intended target family, where the subfamily is xenobiotic metabolism.
Binding assays used specific radioligands (tritiated, iodinated) with non-radioactive competitive displacement ligands in agonist or antagonist protocols (as indicated) and various reference compounds and inhibitors to titrate specific binding to receptors and transporters. Most enzyme assays (CYPs, kinases, phosphatases, proteases, HDACs) used recombinant protein and specific substrates (fluorescence mostly, some colorimetric and radioactive) and inhibitors, followed by a biochemical separation of substrate and product. All assays for the biochemical HTS were initially run in duplicate at a single concentration (10 uM for CYP450 assays and 25 uM for all others). […]

Calls of active or inactive are those of the source. How the source made its calls: active means hit-call score of the fitted dose curve at least 0.9, where 1 is the maximum; inactive means score below 0.9.

human CYP3A5, CYP3A5 (gene 1577), sequence (P20815 whole entry, looked up): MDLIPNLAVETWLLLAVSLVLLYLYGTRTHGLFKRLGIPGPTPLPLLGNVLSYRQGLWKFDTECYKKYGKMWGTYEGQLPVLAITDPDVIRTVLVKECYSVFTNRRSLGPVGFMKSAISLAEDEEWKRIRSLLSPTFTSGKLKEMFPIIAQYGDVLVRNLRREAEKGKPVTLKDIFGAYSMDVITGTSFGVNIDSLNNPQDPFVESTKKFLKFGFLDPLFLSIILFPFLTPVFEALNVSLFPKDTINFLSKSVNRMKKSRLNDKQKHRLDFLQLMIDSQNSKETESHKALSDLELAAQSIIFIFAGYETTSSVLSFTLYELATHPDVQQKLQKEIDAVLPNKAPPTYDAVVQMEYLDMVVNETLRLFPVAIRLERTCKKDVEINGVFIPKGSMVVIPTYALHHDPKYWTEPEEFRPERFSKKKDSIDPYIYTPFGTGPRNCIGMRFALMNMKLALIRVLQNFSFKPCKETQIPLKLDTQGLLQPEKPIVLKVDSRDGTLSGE

Regarding `COC(=O)Nc1cccc(OC(=O)Nc2cccc(C)c2)c1`, the outcome was inactive.

For `COP(=S)(OC)Oc1ccc(Sc2ccc(OP(=S)(OC)OC)cc2)cc1`, the AC50 is 13.5 µM (active).

Consider `Clc1ccc(C2(Cn3cncn3)CC(Br)CO2)c(Cl)c1` (stereo not drawn), for which the AC50 was 0.557 µM (active).

What is called AC50 is the concentration at which the activity in the assay is half-maximal.

The record behind these values is PubChem BioAssay AID2283109 (EPA ToxCast).
